Assay results published in the supplement of paper PMC10849652.
Targets with a hit are over-represented here; the source holds about 7,900 in all. About 0.6% of all pairs of compound and target were hits.

Experiments:
Experiment in all cases: log2 fold change, soluble protein after heating vs DMSO (PISA); higher = thermal stabilisation; K562 cells, 10 uM, 30 min; active = over 0.2 and 3.5 SD of the protein, either way, in both replicates (recomputed)
[1] = compound: COC1=CC=C(C=C1)CN2C=CC3=C2C=C(C=C3)C(=O)NO
How it was run: (§1)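 K562 cells at 2×10^6 cells/mL were treated with 10 μM compound for 30 min. Aliquots were heated for 3 min across 48°C-58°C, pooled, and extracted in PBS with 0.5% NP-40 at 4°C; soluble protein was the supernatant after 21,000xg for 90 min. Soluble protein was quantified by TMTpro 16plex LC-MS/MS with channel sums equalised, and reported as log2 fold change in thermal stability against DMSO controls, with values from duplicates.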

filanesib = compound: CON(C)C(=O)N1N=C(c2cc(F)ccc2F)S[C@@]1(CCCN)c1ccccc1 [filanesib]
How it was run: as §1

zotarolimus = compound: CO[C@H]1C[C@@H]2CC[C@@H](C)[C@@](O)(O2)C(=O)C(=O)N2CCCC[C@H]2C(=O)O[C@H]([C@H](C)C[C@@H]2CC[C@H](n3cnnn3)[C@H](OC)C2)CC(=O)[C@H](C)/C=C(\C)[C@@H](O)[C@@H](OC)C(=O)[C@H](C)C[C@H](C)/C=C/C=C/C=C/1C [zotarolimus]
How it was run: as §1

idasanutlin = compound: COc1cc(C(=O)O)ccc1NC(=O)[C@@H]1N[C@@H](CC(C)(C)C)[C@](C#N)(c2ccc(Cl)cc2F)[C@H]1c1cccc(Cl)c1F [idasanutlin]
How it was run: as §1

alisertib = compound: COc1cc(Nc2ncc3c(n2)-c2ccc(Cl)cc2C(c2c(F)cccc2OC)=NC3)ccc1C(=O)O [alisertib]
How it was run: as §1

[2] = compound: COc1cc2nc(-c3cc(F)ccc3O)nc(N[C@@H]3CNC[C@H]3C(C)(C)O)c2cc1OC
How it was run: as §1

gefitinib = compound: COc1cc2ncnc(Nc3ccc(F)c(Cl)c3)c2cc1OCCCN1CCOCC1 [gefitinib]
How it was run: as §1

[3] = compound: COc1cccc2cc(-c3nc([C@H]4CC[C@H](C(=O)O)CC4)n4ncnc(N)c34)[nH]c12
How it was run: as §1

lapatinib = compound: CS(=O)(=O)CCNCc1ccc(-c2ccc3ncnc(Nc4ccc(OCc5cccc(F)c5)c(Cl)c4)c3c2)o1 [lapatinib]
How it was run: as §1

pictilisib = compound: CS(=O)(=O)N1CCN(Cc2cc3nc(-c4cccc5[nH]ncc45)nc(N4CCOCC4)c3s2)CC1 [pictilisib]
How it was run: as §1

[4] = compound: CS(=O)(=O)c1ccc(-c2cnc(N)c(C(=O)Nc3ccccc3)n2)cc1
How it was run: as §1

crizotinib = compound: C[C@@H](Oc1cc(-c2cnn(C3CCNCC3)c2)cnc1N)c1c(Cl)ccc(F)c1Cl [crizotinib]
How it was run: as §1

[5] = compound: C[C@@H]1COCCN1C2=NC(=NC(=C2)C3(CC3)S(=O)(=O)C)C4=C5C=CNC5=CC=C4
How it was run: as §1

[6] = compound: C[C@H](C1=CC=C(C=C1)C(=O)NC2=C3C=CNC3=NC=C2)N
How it was run: as §1

duvelisib = compound: C[C@H](Nc1ncnc2nc[nH]c12)c1cc2cccc(Cl)c2c(=O)n1-c1ccccc1 [duvelisib]
How it was run: as §1

gandotinib = compound: Cc1cc(Nc2cc(CN3CCOCC3)c3nc(C)c(Cc4ccc(Cl)cc4F)n3n2)n[nH]1 [gandotinib]
How it was run: as §1

tozasertib = compound: Cc1cc(Nc2cc(N3CCN(C)CC3)nc(Sc3ccc(NC(=O)C4CC4)cc3)n2)n[nH]1 [tozasertib]
How it was run: as §1

[7] = compound: Cc1cc(SCc2sc(-c3ccc(C(F)(F)F)cc3)nc2C)ccc1OCC(=O)O
How it was run: as §1

doramapimod = compound: Cc1ccc(-n2nc(C(C)(C)C)cc2NC(=O)Nc2ccc(OCCN3CCOCC3)c3ccccc23)cc1 [doramapimod]
How it was run: as §1

ispinesib = compound: Cc1ccc(C(=O)N(CCCN)[C@@H](c2nc3cc(Cl)ccc3c(=O)n2Cc2ccccc2)C(C)C)cc1 [ispinesib]
How it was run: as §1

Measured: log2 fold change

NISCH (UniProt Q9Y2I1)
UniProt Q9Y2I1, sequence (Q9Y2I1 whole entry, looked up): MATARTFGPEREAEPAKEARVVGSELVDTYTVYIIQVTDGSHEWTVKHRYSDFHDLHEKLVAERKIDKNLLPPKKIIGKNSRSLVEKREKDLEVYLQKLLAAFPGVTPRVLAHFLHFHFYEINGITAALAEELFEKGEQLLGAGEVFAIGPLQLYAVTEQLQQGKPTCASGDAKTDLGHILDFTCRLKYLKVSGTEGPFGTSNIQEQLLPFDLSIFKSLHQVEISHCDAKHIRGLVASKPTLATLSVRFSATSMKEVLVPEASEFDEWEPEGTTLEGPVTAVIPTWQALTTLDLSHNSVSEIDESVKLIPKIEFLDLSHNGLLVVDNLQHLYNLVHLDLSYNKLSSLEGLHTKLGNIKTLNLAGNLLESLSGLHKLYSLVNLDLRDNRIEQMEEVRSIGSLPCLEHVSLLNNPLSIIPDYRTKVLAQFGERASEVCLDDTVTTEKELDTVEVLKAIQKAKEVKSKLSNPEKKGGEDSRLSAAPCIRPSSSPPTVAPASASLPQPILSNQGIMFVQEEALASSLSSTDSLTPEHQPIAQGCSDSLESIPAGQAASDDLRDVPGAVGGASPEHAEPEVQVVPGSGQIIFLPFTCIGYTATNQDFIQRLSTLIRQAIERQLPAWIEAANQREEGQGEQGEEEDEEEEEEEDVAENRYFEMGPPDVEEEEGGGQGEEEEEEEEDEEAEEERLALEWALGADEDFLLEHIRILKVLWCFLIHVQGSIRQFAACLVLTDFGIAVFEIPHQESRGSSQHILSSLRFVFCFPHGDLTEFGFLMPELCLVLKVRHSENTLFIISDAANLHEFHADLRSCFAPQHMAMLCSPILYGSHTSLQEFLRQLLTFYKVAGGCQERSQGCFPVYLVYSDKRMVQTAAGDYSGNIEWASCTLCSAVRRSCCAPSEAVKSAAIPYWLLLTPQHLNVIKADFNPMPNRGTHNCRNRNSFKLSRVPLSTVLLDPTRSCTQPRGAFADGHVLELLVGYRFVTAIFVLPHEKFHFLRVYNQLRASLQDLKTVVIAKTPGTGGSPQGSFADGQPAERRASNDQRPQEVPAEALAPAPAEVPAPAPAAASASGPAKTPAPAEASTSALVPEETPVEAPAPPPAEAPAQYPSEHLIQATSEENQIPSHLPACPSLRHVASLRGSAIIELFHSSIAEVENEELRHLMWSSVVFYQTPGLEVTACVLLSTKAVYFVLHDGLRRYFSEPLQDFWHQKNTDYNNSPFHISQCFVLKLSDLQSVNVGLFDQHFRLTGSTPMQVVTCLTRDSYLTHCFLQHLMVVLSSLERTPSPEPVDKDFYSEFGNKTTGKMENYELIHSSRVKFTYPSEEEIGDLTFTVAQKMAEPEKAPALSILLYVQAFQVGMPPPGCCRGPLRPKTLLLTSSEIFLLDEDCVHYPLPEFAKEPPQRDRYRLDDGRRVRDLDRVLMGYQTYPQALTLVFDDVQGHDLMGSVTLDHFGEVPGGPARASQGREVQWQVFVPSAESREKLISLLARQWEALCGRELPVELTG
inactive: [1] -0.008 | filanesib -0.029 | zotarolimus -0.022 | idasanutlin -0.015 | alisertib 0.023 | [2] -0.119 | gefitinib -0.014 | [3] 0.106 | lapatinib 0.041 | pictilisib -0.061 | [4] -0.026 | crizotinib -0.284 | [5] 0.035 | [6] 0.047 | duvelisib -0.363 | gandotinib -0.4 | tozasertib 0.006 | [7] 0.126 | doramapimod 0.054
active: ispinesib -0.408

NSMCE2 (UniProt Q96MF7)
UniProt Q96MF7, sequence (Q96MF7 whole entry, looked up): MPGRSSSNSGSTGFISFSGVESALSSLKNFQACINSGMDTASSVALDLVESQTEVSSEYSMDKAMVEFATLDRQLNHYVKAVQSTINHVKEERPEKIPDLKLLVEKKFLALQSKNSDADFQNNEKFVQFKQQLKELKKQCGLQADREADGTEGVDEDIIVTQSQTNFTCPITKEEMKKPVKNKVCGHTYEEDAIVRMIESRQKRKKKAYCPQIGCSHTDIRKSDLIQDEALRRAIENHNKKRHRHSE
inactive: [1] -0.029 | filanesib 0.045 | zotarolimus 0.018 | idasanutlin 0.027 | alisertib -0.076 | [2] 0.018 | gefitinib -0.009 | [3] -0.018 | lapatinib 0.023 | [4] 0.001 | crizotinib 0.051 | [5] -0.038 | [6] -0.024 | duvelisib -0.011 | gandotinib -0.131 | tozasertib 0.043 | [7] -0.042 | doramapimod 0.004 | ispinesib 0.044
active: pictilisib -0.233

MRPL50 (UniProt Q8N5N7)
active: [2] -0.719
inactive: [1] -0.03 | filanesib 0.078 | zotarolimus 0.202 | idasanutlin -0.122 | alisertib -0.078 | gefitinib 0.004 | [3] -0.022 | lapatinib 0.42 | pictilisib -0.067 | [4] -0.031 | crizotinib 0.133 | [5] 0.045 | [6] -0.045 | duvelisib -0.016 | gandotinib 0.04 | tozasertib 0.042 | [7] 0.104 | doramapimod 0.092 | ispinesib 0.199

MUL1 (UniProt Q969V5)
UniProt Q969V5, sequence (Q969V5 whole entry, looked up): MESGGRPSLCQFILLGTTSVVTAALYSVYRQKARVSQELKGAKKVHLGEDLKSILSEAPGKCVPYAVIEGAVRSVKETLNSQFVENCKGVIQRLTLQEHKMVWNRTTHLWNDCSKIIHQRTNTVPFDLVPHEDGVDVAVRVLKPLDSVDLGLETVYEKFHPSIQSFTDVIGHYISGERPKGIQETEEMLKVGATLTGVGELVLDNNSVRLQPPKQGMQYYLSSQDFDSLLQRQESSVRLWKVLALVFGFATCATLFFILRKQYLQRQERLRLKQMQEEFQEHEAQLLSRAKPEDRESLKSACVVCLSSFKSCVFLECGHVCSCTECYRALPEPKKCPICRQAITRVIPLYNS
inactive: [1] -0.044 | filanesib 0.042 | zotarolimus -0.064 | idasanutlin -0.052 | alisertib 0.069 | [2] -0.05 | gefitinib 0.017 | [3] -0.08 | lapatinib 0.006 | pictilisib 0.006 | [4] -0.023 | crizotinib 0.038 | [5] 0.078 | [6] -0.006 | duvelisib -0.042 | gandotinib -0.018 | tozasertib 0.083 | [7] -0.02 | doramapimod 0.056 | ispinesib -0.01

NFATC3 (UniProt Q12968)
UniProt Q12968, sequence (Q12968 whole entry, looked up): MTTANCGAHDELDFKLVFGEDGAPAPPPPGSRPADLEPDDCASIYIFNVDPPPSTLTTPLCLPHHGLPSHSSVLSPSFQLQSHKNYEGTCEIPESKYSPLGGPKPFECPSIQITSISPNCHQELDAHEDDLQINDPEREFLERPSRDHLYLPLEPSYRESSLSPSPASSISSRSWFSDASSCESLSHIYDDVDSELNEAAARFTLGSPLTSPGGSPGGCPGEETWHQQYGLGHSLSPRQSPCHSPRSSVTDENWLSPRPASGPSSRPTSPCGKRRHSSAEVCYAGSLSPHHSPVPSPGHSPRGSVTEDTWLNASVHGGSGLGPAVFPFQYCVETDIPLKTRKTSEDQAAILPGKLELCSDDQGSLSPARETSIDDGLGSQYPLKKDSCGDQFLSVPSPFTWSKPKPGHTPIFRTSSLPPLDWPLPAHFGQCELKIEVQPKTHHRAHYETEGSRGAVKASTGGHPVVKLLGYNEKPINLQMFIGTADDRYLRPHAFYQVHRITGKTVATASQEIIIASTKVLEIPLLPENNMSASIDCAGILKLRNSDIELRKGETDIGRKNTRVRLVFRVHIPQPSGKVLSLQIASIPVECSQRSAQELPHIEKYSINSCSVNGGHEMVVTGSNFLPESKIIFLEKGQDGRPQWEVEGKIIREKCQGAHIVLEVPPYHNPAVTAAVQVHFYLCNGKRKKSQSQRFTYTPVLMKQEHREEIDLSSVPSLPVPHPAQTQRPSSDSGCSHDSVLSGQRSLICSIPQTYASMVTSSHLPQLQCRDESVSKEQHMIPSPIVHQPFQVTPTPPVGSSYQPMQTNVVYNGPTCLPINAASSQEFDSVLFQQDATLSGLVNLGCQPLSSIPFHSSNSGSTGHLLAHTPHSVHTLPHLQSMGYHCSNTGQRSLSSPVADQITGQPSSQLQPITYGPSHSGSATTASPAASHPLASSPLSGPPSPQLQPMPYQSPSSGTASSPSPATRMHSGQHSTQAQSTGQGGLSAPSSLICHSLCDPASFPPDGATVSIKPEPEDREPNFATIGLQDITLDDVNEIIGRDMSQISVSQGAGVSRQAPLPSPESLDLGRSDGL
inactive: [1] 0.039 | filanesib 0.056 | zotarolimus -0.109 | idasanutlin -0.009 | alisertib 0.006 | [2] -0.109 | gefitinib 0.048 | [3] -0.002 | lapatinib 0.015 | pictilisib 0.086 | [4] -0.06 | crizotinib -0.179 | [5] 0.014 | [6] -0.04 | duvelisib -0.012 | gandotinib -0.161 | tozasertib -0.039 | [7] 0.091 | doramapimod 0.066 | ispinesib 0.256

NEK3 (UniProt P51956)
UniProt P51956, sequence (P51956 whole entry, looked up): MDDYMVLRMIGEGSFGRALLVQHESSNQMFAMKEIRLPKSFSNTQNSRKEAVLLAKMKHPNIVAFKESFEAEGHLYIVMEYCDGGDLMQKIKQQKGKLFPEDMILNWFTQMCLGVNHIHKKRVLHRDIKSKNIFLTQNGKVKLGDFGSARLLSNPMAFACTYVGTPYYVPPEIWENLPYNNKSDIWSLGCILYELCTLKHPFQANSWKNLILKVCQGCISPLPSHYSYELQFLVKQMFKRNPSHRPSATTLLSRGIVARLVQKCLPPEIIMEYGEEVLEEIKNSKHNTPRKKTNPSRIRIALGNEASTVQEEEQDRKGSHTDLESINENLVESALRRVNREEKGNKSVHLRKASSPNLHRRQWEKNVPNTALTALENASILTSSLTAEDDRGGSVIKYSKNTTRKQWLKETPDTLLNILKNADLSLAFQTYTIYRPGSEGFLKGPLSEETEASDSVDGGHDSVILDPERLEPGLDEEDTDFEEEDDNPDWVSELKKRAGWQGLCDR
inactive: [1] 0.058 | filanesib -0.297 | zotarolimus 0.217 | idasanutlin 0.116 | alisertib 0.074 | [2] 0.07 | gefitinib 0.086 | [3] -0.196 | lapatinib 0.061 | pictilisib 0.161 | [4] -0.086 | crizotinib 0.08 | [5] 0.19 | [6] -0.19 | duvelisib -0.032 | gandotinib 0.103 | tozasertib 0.083 | [7] 0.05 | doramapimod -0.014 | ispinesib -0.006
